From PubChem BioAssay (Tox21) come the findings set out here.

Values joined by “and” are separate entries in the source; they are usually repeats but may differ in a detail not shown here. Equal values may be shown once. Results filed as inconclusive are left out. Where a call stands in place of a potency, no number is given. Where a structure was tested more than once in an assay, its records may differ in their call. Active and inactive are the calls of the source. The call rests on the fitted dose curve.
Potency means the concentration at half of the fitted maximal effect.

Retinoic acid receptor RXR-alpha (Homo sapiens), sequence (P19793 whole entry, looked up): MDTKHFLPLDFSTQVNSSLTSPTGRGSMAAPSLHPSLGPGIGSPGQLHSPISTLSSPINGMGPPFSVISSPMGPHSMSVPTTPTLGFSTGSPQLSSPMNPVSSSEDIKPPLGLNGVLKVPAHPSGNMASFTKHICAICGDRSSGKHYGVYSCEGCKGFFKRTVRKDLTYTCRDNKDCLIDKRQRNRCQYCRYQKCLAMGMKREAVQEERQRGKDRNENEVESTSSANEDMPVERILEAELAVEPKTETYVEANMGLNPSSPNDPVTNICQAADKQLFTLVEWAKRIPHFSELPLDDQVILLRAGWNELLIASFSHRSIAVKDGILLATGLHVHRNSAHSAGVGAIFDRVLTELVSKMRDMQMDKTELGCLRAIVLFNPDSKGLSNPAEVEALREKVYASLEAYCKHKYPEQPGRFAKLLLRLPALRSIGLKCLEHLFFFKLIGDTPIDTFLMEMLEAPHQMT

The assay concerns the target Retinoic acid receptor RXR-alpha (Homo sapiens) (UniProt P19793). Put plainly: qHTS assay to identify small molecule agonists of the RXR signaling pathway (AID 1159527). Further: nearly all actives have a fitted effect of over 35% in size. The settings on record: HEK293T RXRa-UAS-bla, beta-lactamase ratio, 16 h; series mostly up to 76.8 µM. The source says: U.S. Tox21 Program National Center for Advancing Translational Sciences [NCATS] NIH Chemical Genomics Center [NCGC] U.S. Environmental Protection Agency [EPA] National Institutes of Environmental Health Sciences [NIEHS] National Toxicology Program [NTP] U.S. Food and Drug Administration [FDA] Tox21 Assay Overview: The Retinoid X receptor (RXR), a nuclear hormone receptor expressed in liver, spleen, placenta, epidermis, central nervous system. These receptors are able to form homo and heterodimers with other nuclear receptors and due to this heterodimerizing ability, RXR functions as master regulators producing diverse physiological effects. Three subtypes of RXR exist; alpha, beta and gamma. Retinoid X receptor alpha (RXR-alpha) has potential roles in metabolic signaling pathways, skin alopecia, dermal cysts, cardiac development, insulin sensitization etc. Therefore screening environmental chemicals on RXR-alpha signaling can be used for the studies focused on such therapeutic applications. For quantification of RXR-alpha ligands signaling, GeneBLAzer RXR alpha-UAS-bla HEK 293T (Life Technologies, Carlsbad, CA) cells containing a beta-lactamase reporter-gene under control of Retinoid X receptor-alpha response element were used to screen Tox21 10K library.
Tox21 Assay Protocol Summary: RXR-alpha HEK 293T cells were dispensed at 2,000 cells/6 uL of assay medium containing 2% charcoal-stripped FBS using a Multidrop Combi (ThermoFisher Scientific, Waltham, MA) dispenser. The assay was performed in black wall/clear-bottom 1536-well plates (Greiner Bio-One North America Inc. Monroe, NC). 9-cis retinoic acid was used as a positive control in the agonist mode screen. After the assay plates were incubated at 37 C and 5% CO2 for 5 hr, 23 nL of compounds dissolved in DMSO, positive controls or DMSO only were transferred to the assay plate by a Pintool station (Kalypsys, San Diego, CA). The assay plates were incubated at 37 C and 5% CO2 for 16 hr. One uL of LiveBLAzer B/G FRET substrate (Life Technologies) was added using a Flying Reagent Dispenser (Aurora Discovery, San Diego, CA) and the plates were incubated at room temperature for 2 hr. Fluorescence intensity (405 nm excitation, 460/530 nm emission) was measured using an Envision plate reader (PerkinElmer, Shelton, CT).
In general terms: qHTS replaces the single test concentration by a dilution series.
On to `Cc1cc(Cl)ccc1OCC(=O)O`, for which the Potency result is “inactive”.

Consider `CCC[N+]1(C)CCCCC1`, for which the Potency entry is “inactive”.

For `CC[n+]1ccccc1`, the Potency result is “inactive”.

Turning to `CCCCn1cc[n+](C)c1C`, the Potency entry is “inactive”.

Take `CCCCn1cc[n+](C)c1`: the Potency entry was “inactive”.

For the molecule `Nc1ccc(-c2ccc(N)c(Cl)c2)cc1Cl`, the Potency entry is “inactive”.

`CC[N+](CC)(CC)CC`: the Potency result was “inactive”.

As to `COCC(=O)N(c1c(C)cccc1C)C(C)C(=O)OC` (stereo not given), the Potency result is “inactive”.

As to `O=C(O)CCl`, the Potency entry is “inactive”.

Regarding `CC(Cl)(Cl)C(=O)O`, the Potency result was “inactive”.

On to `Oc1ccccc1-c1ccccc1`, for which the Potency entry was “inactive”.

In the case of `O=C(O)CC(O)(CC(=O)O)C(=O)O`, the Potency entry was “inactive”.

On to `CNC`, for which the Potency entry is “inactive”.

Take `CCCC[N+]1(C)CCCC1`: the Potency result is “inactive”.

Take `OCCOc1ccccc1`: the Potency result was “inactive”.

Take `CCCC[n+]1ccc(C)cc1`: the Potency result was “inactive”.

With `Nc1ccccc1`, the Potency entry is “inactive”.

Take `CCCCCCCCCCCCn1cc[n+](C)c1`: the Potency entry was “inactive”.

For `O=c1nc(O)n(Cl)c(=O)n1Cl`, the Potency result was “inactive”.

Turning to `CCCC[n+]1cccc(C)c1`, the Potency entry was “inactive”.

In the case of `O=[N+]([O-])c1ccccc1O`, the Potency result is “inactive”.

`CCCCCCCCCCCCOS(=O)(=O)O`: the Potency result is “inactive”.

Take `O=C(O)C(Cl)Cl`: the Potency result was “inactive and 3.09 µM (active)”.

Turning to `CCC[N+]1(C)CCCC1`, the Potency entry is “inactive”.

Consider `O=C(O)c1nc(Cl)ccc1Cl`, for which the Potency result was “inactive”.

Regarding `CCCn1cc[n+](C)c1`, the Potency entry was “inactive”.

As to `CCCC[n+]1ccccc1`, the Potency entry was “inactive”.

Take `CC(=O)O`: the Potency entry was “inactive”.

As for `CCCCCCCCCCCCCCCCn1cc[n+](C)c1`, the Potency entry is “inactive”.

On to `CCCCCC[n+]1ccccc1`, for which the Potency result is “inactive”.

On to `CCn1cc[n+](C)c1C`, for which the Potency entry was “inactive”.

As for `COc1ccc(N)cc1`, the Potency result is “inactive”.

Turning to `O=C(O)c1ccccc1O`, the Potency result is “inactive”.

In the case of `Nc1ccc(Cl)cc1`, the Potency was 8.71 µM (active) and inactive.

Regarding `O=P1(N(CCCl)CCCl)NCCCO1` (stereo not given), the Potency result was “inactive”.

In the case of `COP(=O)(OC)C(O)C(Cl)(Cl)Cl` (stereo not given), the Potency entry is “inactive”.

For the molecule `CCCC[N+]1(C)CCCCC1`, the Potency entry was “inactive”.

As to `Cc1cc(Cl)ccc1N`, the Potency result was “inactive”.

`COc1ccccc1N`: the Potency entry is “inactive”.

As to `O=S(=O)(O)O`, the Potency result was “inactive”.
